# Results from PubChem BioAssay (EPA / NIEHS).
# Records with an inconclusive call do not appear. Activity calls are given as the source filed them. The calls were made as follows, unless noted: active = hit-call score of the fitted dose curve at least 0.9, where 1 is the maximum; inactive = score below 0.9.
# What was measured:
# [1] = ATG_XTT_Cytotoxicity: Cytotoxicity Assessment in the Attagene TRANS-FACTORIAL HepG2 Assay (AID 2283584; active = hit-call score of the fitted dose curve at least 0.9, where 1 is the maximum)
# Procedure, shortened: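 Transfect HepG2 with GAL4-UAS reporter units, dose compound, incubate 24 h, then measure viable cell number by XTT. Fit concentration response against DMSO baseline.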
# [2] = read-out: matrix metalloproteinase-10 (MMP10), MMP10 (gene 4319); assay: LTEA_HepaRG_MMP10: Life Technologies and Expression Analysis (LTEA) Assay for matrix metalloproteinase-10 (MMP10) using HepaRG (AID 2283517); conditions: mRNA level, 48 h; actives raise or lower the signal
# Procedure, shortened: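 In differentiated HepaRG cultures kept in 0.5% DMSO, test chemicals act for 48 h over an eight-point range with a top dose of 100 uM. Expression is then quantified by TaqMan RT-PCR against ACTB, GAPDH and POLR2A.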
# MYC, MYC (gene 4609) = assay: LTEA_HepaRG_MYC: Life Technologies and Expression Analysis (LTEA) Assay for MYC using HepaRG (AID 2283518); conditions: mRNA level, 48 h; actives raise or lower the signal
# Procedure, shortened: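 Cells are thawed, plated and cultured 48 h, then treated for 48 h with test chemicals (eight half-log concentrations from 100 uM, 0.5% DMSO vehicle). RNA is isolated and MYC expression quantified by qRT-PCR against three housekeeping genes.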
# [3] = read-out: matrix metalloproteinase-3 (MMP3), MMP3 (gene 4314); assay: LTEA_HepaRG_MMP3: Life Technologies and Expression Analysis (LTEA) Assay for matrix metalloproteinase-3 (MMP3) using HepaRG (AID 2283519); conditions: mRNA level, 48 h; actives raise or lower the signal
# Procedure, shortened: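 Human liver HepaRG cultures received chemicals (top concentration 100 uM, 0.5% DMSO) for 48 h in duplicate. MMP3 mRNA induction or loss was then assessed via TaqMan qRT-PCR with housekeeping-gene normalisation.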
# [4] = read-out: Paternally Expressed 10 (PEG10), PEG10 (gene 23089); assay: LTEA_HepaRG_PEG10: Life Technologies and Expression Analysis (LTEA) Assay for Paternally Expressed 10 (PEG10) using HepaRG (AID 2283520); conditions: mRNA level, 48 h; actives raise or lower the signal
# Procedure, shortened: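 qRT-PCR read-out: PEG10 mRNA normalised to three housekeeping genes, fitted bidirectionally against 0.5% DMSO vehicle. HepaRG cells received test chemicals for 48 h in serum-free induction medium, 8 points, top 100 uM, half-log steps.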
# [5] = read-out: Phosphatase and tensin (PTEN), PTEN (gene 5728); assay: LTEA_HepaRG_PTEN: Life Technologies and Expression Analysis (LTEA) Assay for Phosphatase and tensin (PTEN) using HepaRG (AID 2283523); conditions: mRNA level, 48 h; actives raise or lower the signal
# Procedure, shortened: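 Expression of PTEN is quantified in the human liver line HepaRG following two days of dosing (top concentration 100 uM, half-log dilutions, 0.5% DMSO). Values derive from bidirectional curve fitting relative to DMSO controls.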
# [6] = read-out: solute carrier (SLC22A1), SLC22A1 (gene 6580); assay: LTEA_HepaRG_SLC22A1: Life Technologies and Expression Analysis (LTEA) Assay for solute carrier (SLC22A1) using HepaRG (AID 2283524); conditions: mRNA level, 48 h; actives raise or lower the signal;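 as to AC50: differentiated human HepaRG liver cells in serum-free induction medium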
# Procedure, shortened: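 Transcript induction or suppression of SLC22A1 in human HepaRG cultures is scored after 48 h chemical treatment, with DMSO (0.5%) as baseline for bidirectional fitting. Concentrations span eight half-log points topping at 100 uM.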
# [7] = read-out: Nuclear factor erythroid 2-related factor 2 (Homo sapiens) (UniProt Q16236); assay: LTEA_HepaRG_NFE2L2: Life Technologies and Expression Analysis (LTEA) Assay for Nuclear factor erythroid 2-related factor 2 (NFE2L2) Transcription Factor using HepaRG (AID 2283527); conditions: mRNA level, 48 h; actives raise or lower the signal
# Procedure, shortened: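 Human liver HepaRG line treated in duplicate for 48 h with an eight-point series topping at 100 uM. Gene expression of NFE2L2 by qRT-PCR, bidirectionally fitted against the vehicle control.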
# [8] = read-out: succinate dehydrogenase complex iron sulfur subunit B (SDHB), SDHB (gene 6390); assay: LTEA_HepaRG_SDHB: Life Technologies and Expression Analysis (LTEA) Assay for succinate dehydrogenase complex iron sulfur subunit B (SDHB) using HepaRG (AID 2283528); conditions: mRNA level, 48 h; actives raise or lower the signal
# Procedure, shortened: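 SDHB transcript level read by TaqMan qRT-PCR, housekeeping-normalised (ACTB, GAPDH, POLR2A), after 48 h chemical treatment of plated HepaRG cells; eight concentrations top 100 uM, half-log steps, 0.5% DMSO, duplicates; fitted both directions against DMSO.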
# [9] = read-out: Signal transducer and activator of transcription 3 (Homo sapiens) (UniProt P40763); assay: LTEA_HepaRG_STAT3: Life Technologies and Expression Analysis (LTEA) Assay for Signal transducer and activator of transcription (STAT3) using HepaRG (AID 2283529); conditions: mRNA level, 48 h; actives raise or lower the signal
# Procedure, shortened: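 In this transcriptional endpoint, HepaRG cultures receive test chemicals at up to 100 uM for 48 h, tested in duplicate. STAT3 mRNA is normalized to ACTB, GAPDH and POLR2A.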
# [10] = read-out: sulfotransferase 2A1 (SULT2A1), SULT2A1 (gene 6822); assay: LTEA_HepaRG_SULT2A1: Life Technologies and Expression Analysis (LTEA) Assay for sulfotransferase 2A1 (SULT2A1) using HepaRG (AID 2283531); conditions: mRNA level, 48 h; actives raise or lower the signal
# Procedure, shortened: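 Cells were plated and cultured 48 h, switched to serum-free induction medium, then dosed in duplicate for 48 h (8 concentrations, max 100 uM). RNA was isolated and SULT2A1 expression measured by qRT-PCR; gain or loss of signal fitted relative to DMSO.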
# [11] = read-out: Transforming Growth Factor (TGFB1), TGFB1 (gene 7040); assay: LTEA_HepaRG_TGFB1: Life Technologies and Expression Analysis (LTEA) Assay for Transforming Growth Factor (TGFB1) Transporter using HepaRG (AID 2283533); conditions: mRNA level, 48 h; actives raise or lower the signal
# Procedure, shortened: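 Expression change of TGFB1 in human HepaRG cells is measured after a 48 h chemical exposure, up to 100 uM in 0.5% DMSO vehicle. Curves are fitted in both directions relative to the DMSO baseline.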
# TIMP1, TIMP1 (gene 7076) = assay: LTEA_HepaRG_TIMP1: Life Technologies and Expression Analysis (LTEA) Assay for TIMP1 using HepaRG (AID 2283534); conditions: mRNA level, 48 h; actives raise or lower the signal;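 also: TaqMan qRT-PCR signal normalized to ACTB GAPDH and POLR2A housekeeping genes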
# Procedure, shortened: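 We dosed human liver HepaRG cultures for 48 hours with up to 100 uM test chemical and measured TIMP1 expression by qRT-PCR. Activity in either direction is fitted relative to the 0.5% DMSO vehicle.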
# [12] = read-out: Tumor necrosis factor receptor 1 (TNFRSF1A), TNFRSF1A (gene 7132); assay: LTEA_HepaRG_TNFRSF1A: Life Technologies and Expression Analysis (LTEA) Assay for Tumor necrosis factor receptor 1 (TNFRSF1A) using HepaRG (AID 2283535); conditions: mRNA level, 48 h; actives raise or lower the signal
# Procedure, shortened: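 Expression of TNFRSF1A in human HepaRG liver cells was measured by qRT-PCR 48 h after chemical dosing (maximum 100 uM). Bidirectional curve fitting used 0.5% DMSO as baseline.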
# [13] = read-out: Thyroid Hormone Responsive (THRSP), THRSP (gene 7069); assay: LTEA_HepaRG_THRSP: Life Technologies and Expression Analysis (LTEA) Assay for Thyroid Hormone Responsive (THRSP) using HepaRG (AID 2283536); conditions: mRNA level, 48 h; actives raise or lower the signal
# Procedure, shortened: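 Cell model: human HepaRG, approx. 100,000 cells/well, 0.5% DMSO vehicle. Exposure lasts 48 h; phenobarbital 1 mM serves as induction positive control. Gene expression is measured by qRT-PCR against three endogenous control genes.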
# [14] = read-out: UDP glucuronosyltransferase (UGT1A6), UGT1A6 (gene 54578); assay: LTEA_HepaRG_UGT1A6: Life Technologies and Expression Analysis (LTEA) Assay for UDP glucuronosyltransferase (UGT1A6) using HepaRG (AID 2283539); conditions: mRNA level, 48 h; actives raise or lower the signal
# Procedure, shortened: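 Endpoint is UGT1A6 transcript induction or loss in a human liver cell line, quantified by TaqMan qRT-PCR 48 h after dosing. Concentrations ran from 100 uM downward in half-log steps in 0.5% DMSO; activity was fitted in both directions versus vehicle.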
# [15] = read-out: X-box binding protein 1 (XBP1), XBP1 (gene 7494); assay: LTEA_HepaRG_XBP1: Life Technologies and Expression Analysis (LTEA) Assay for X-box binding protein 1 (XBP1) using HepaRG (AID 2283540); conditions: mRNA level, 48 h; actives raise or lower the signal
# Procedure, shortened: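 Human HepaRG monolayers receive test chemical for 48 h across an eight-point half-log series starting at 100 uM. XBP1 mRNA gain or loss is scored against DMSO by qRT-PCR.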
# Sequence of Signal transducer and activator of transcription 3 (Homo sapiens) (P40763 whole entry, looked up): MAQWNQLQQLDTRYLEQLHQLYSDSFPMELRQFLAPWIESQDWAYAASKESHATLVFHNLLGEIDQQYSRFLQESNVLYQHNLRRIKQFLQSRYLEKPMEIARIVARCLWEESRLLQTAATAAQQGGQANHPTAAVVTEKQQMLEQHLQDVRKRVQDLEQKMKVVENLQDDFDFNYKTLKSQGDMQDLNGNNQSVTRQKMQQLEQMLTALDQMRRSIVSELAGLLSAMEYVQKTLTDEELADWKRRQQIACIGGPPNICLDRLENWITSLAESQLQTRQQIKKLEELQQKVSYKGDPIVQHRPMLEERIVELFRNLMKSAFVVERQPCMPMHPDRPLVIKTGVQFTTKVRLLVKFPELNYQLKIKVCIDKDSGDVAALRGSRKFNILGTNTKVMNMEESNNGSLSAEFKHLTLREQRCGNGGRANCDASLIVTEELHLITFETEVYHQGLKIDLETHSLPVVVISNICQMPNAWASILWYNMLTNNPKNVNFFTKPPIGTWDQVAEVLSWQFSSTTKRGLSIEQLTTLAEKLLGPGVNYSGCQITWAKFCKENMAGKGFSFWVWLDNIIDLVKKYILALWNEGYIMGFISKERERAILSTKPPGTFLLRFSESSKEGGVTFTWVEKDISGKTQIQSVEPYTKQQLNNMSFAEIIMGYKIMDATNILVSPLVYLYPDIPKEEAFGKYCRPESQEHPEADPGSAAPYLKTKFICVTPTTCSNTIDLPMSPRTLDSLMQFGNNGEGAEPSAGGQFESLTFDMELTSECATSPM
# Sequence of Nuclear factor erythroid 2-related factor 2 (Homo sapiens) (Q16236 whole entry, looked up): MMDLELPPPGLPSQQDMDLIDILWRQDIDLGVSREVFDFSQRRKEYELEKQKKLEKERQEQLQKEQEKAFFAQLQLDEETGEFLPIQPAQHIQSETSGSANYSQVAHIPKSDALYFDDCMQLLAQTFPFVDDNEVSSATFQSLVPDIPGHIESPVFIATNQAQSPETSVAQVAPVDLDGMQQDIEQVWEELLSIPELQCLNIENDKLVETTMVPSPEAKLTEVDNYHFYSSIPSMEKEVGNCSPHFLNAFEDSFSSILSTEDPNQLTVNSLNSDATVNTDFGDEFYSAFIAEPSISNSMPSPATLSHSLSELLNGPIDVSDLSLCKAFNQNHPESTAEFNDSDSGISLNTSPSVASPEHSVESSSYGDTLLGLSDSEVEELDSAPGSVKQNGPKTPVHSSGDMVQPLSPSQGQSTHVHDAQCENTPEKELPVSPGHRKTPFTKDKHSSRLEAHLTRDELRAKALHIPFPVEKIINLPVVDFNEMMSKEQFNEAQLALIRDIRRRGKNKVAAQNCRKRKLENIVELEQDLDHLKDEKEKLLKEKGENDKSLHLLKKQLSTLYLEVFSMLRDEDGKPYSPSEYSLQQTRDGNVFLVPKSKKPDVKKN
compound,measurement,setting,value
Cc1cccc2c1ccc1ccccc12,outcome,[1],inactive
CN(Cc1cnc2nc(N)nc(N)c2n1)c1ccc(C(=O)N[C@@H](CCC(=O)O)C(=O)O)cc1,outcome,[2],inactive
same,outcome,"MYC, MYC (gene 4609)",inactive
same,outcome,[3],inactive
same,outcome,[4],inactive
same,outcome,[5],inactive
same,AC50,[6],137 nM (active)
same,outcome,[7],inactive
same,outcome,[8],inactive
same,outcome,[9],inactive
same,AC50,[10],266 nM (active)
same,outcome,[11],inactive
same,outcome,"TIMP1, TIMP1 (gene 7076)",inactive
same,outcome,[12],inactive
same,AC50,[13],167 nM (active)
same,outcome,[14],inactive
same,AC50,[15],94.4 nM (active)
same,outcome,[1],inactive
O=C1C=CC(=O)N1c1cccc(N2C(=O)C=CC2=O)c1,outcome,[1],inactive
CCCCCCCCCCCC(=O)O,outcome,[1],inactive
CN(C)CCOC(c1ccccc1)c1ccccc1,outcome,[2],inactive
same,outcome,"MYC, MYC (gene 4609)",inactive
same,outcome,[3],inactive
same,outcome,[4],inactive
same,outcome,[5],inactive
same,outcome,[6],inactive
same,outcome,[8],inactive
same,outcome,[9],inactive
same,outcome,[10],inactive
same,outcome,[11],inactive
same,outcome,"TIMP1, TIMP1 (gene 7076)",inactive
same,outcome,[12],inactive
same,AC50,[13],58400 nM (active)
same,outcome,[14],inactive
same,outcome,[15],inactive
same,outcome,[1],inactive
